Here are results for 59 molecules from PubChem BioAssay AID463173 (ICCB-Longwood Screening Facility, Harvard Medical School, 2010).

The campaign covered roughly 52,000 compounds. About 4,300 (8.3%) were called active. The full list was thinned out, with actives kept by preference. Unmarked numbers belong to inactive results. Rule as the data show it: active = survival mostly below about 52% (no sharp cut-off); inactive = mostly above about 56%.

For this test, the system named is DeltatarO mutant. The test can be described thus: growth inhibition of S. aureus wild type versus tarO mutant, primary screen, teichoic acid synthesis inhibitors, RN4220, OD600 (AID 463173). Conditions: OD600, 18 h, hits give low values, screened at 18.75 µg/mL (by protocol).
Consider `Cc1ccc(NC(=O)CSc2nc3ccc(NC(=O)CCc4ccccc4)cc3s2)cc1`, for which the survival is 90%. Consider `COc1ccc(NC(=O)c2oc3ccccc3c2NC(=O)c2cc(=O)c3cc(Cl)ccc3o2)cc1`, for which the survival is 54%.

In the case of `Nc1nnc2c(Nc3ccccc3)nc3nonc3n12`, the survival is 86%.

`CC(C)(C)OC(=O)N1CCC(c2c(C(=O)N3CCN(c4ccccn4)CC3)cnn2-c2ccc(F)cc2F)CC1`: the survival is 79%.

For `Nc1nnc(SCc2ccccc2)s1`, the survival was 49% (active).

Consider `Cc1ccc(C(=O)c2cn(Cc3ccccc3)c3nc(C)ccc3c2=O)cc1`, for which the survival is 76%. Under `CCc1ccc(NC(=O)CN(c2ccc(C)cc2)S(=O)(=O)c2c(C)nn(C)c2C)cc1` stands 56%; under `COCCn1c(C)cc(O)c(C(c2ccc(OC)cc2)N2CCN(c3ccccc3)CC2)c1=O` (centres undefined), 58%. `CCOC(=O)c1cnc2cc(C(F)(F)F)ccc2c1Nc1ccc(F)cc1F`: the survival is 2% (active). On to `Cc1ccc(C)c(N2CCN(C(=O)CCc3nnc4n(C)c(=O)c5ccccc5n34)CC2)c1`, for which the survival is 95%. As to `N#Cc1c(C(F)(F)F)cc(-c2ccc(F)cc2)nc1SCC(=O)Nc1ccccc1`, the survival is 72%.

For `Cc1cc(C)c(/C=C/c2onc(C)c2S(=O)(=O)N2CCC(C(=O)NCc3ccco3)CC2)c(C)c1`, the survival was 90%. Consider `CCc1ccc2oc(C(=O)Nc3c(C)n(C)n(-c4ccccc4)c3=O)cc(=O)c2c1`, for which the survival was 97%. Under `Cc1cccc(Nc2nc(-c3ccccc3)nc3ccccc23)c1` stands 1% (active); under `O=C(NCc1cccc(Br)c1)c1cccn1-c1nnc(N2CCCCC2)s1`, 78%. `COc1ccc(NC(=O)c2c(N)c(C(=O)c3ccc(C)cc3)n3ccccc23)cc1OC`: the survival is 82%. Under `COc1ccc(-c2csc(-c3c(N)c(C(=O)c4ccccc4)n4ccccc34)n2)cc1` stands 77%; under `Cc1cc2nc(N(Cc3cccnc3)C(=O)c3ccc(Cl)s3)sc2cc1C`, 32% (active); under `Cc1ccc(Cl)cc1N1CCN(C(=O)C2CCN(S(=O)(=O)c3cn(C)cn3)CC2)CC1`, 98%. Consider `Cc1ccc(NC(=O)CSc2nc(=O)n(Cc3cccnc3)c3c2CCC3)cc1F`, for which the survival is 67%. Under `COc1ccc(NC(=O)CN2CCN(Cc3ccccc3Cl)S2(=O)=O)cc1Cl` stands 41%; under `CCOC(=O)c1cc(-c2ccccc2)n(-c2cccc(C(=O)Nc3cccc(SC)c3)c2)c1C`, 32% (active). Take `O=C(Nc1ccc2nc(SCCOc3ccccc3Cl)sc2c1)c1ccco1`: the survival is 14% (active). Under `Cc1cc(Nc2ccc(Cl)cc2)n2cnnc2n1` stands 65%.

As for `Cc1cc(C)c2c(=O)cc(C(=O)Nc3c(C)n(C)n(-c4ccccc4)c3=O)oc2c1`, the survival was 65%. Turning to `Cc1cc2nn(-c3ccc(F)cc3)nc2cc1NC(=O)c1cccc2c(Cl)cccc12`, the survival was 59%. With `CCOc1ccc(NC(=O)c2oc3ccccc3c2NC(=O)COc2cccc(OC)c2)cc1`, the survival is 78%. As for `O=c1cc(COc2ccccc2Cl)nc2scc(-c3ccccc3)n12`, the survival is 81%. For the molecule `CCOc1ccccc1NC(=O)C1CCN(S(=O)(=O)c2c(C)noc2/C=C/c2ccco2)CC1`, the survival is 72%. Turning to `CCN(CC)CCCNC(=O)c1cnc(SC)nc1-c1ccccc1`, the survival was 69%. For `Cc1ccc(-n2ncc(C(=O)NCc3ccco3)c2C2CCN(C(=O)OC(C)(C)C)CC2)cc1`, the survival was 94%. As to `CCOc1ccc(N(C)C(=O)c2oc(=O)c3ccccc3c2-c2ccccc2)cc1`, the survival was 55%. Turning to `CCc1ccc(N(CC)C(=O)Cn2c(=O)oc3ccccc32)cc1`, the survival was 70%.

Take `COC(=O)c1ccc2c(=O)n(CCCCCC(=O)N3CCN(c4cc(Cl)ccc4C)CC3)c(=O)[nH]c2c1`: the survival is 129%. As to `COc1ccc2c(c1)c1c(c(=O)n(CCc3ccccc3)c(=O)n1Cc1cccc(F)c1)n2C`, the survival was 67%. In the case of `COc1cc(C(=O)Nc2ccc(-c3nc4cc(C)c(C)cc4o3)cc2)cc(OC)c1OC`, the survival was 59%. Under `CCNC(=O)NC1(C(=O)N2CCC(Cc3ccccc3)CC2)CCCCC1` stands 87%; under `CCOc1ccc2nc(NC(=O)c3ccccc3)sc2c1`, 41% (active). With `COc1ccc(C2Nc3ccccc3-n3c(-c4ccccc4)c4c(=O)n(C)c(=O)n(C)c4c32)cc1` (centres undefined), the survival was 79%.

In the case of `CN(C)S(=O)(=O)c1ccc(S(=O)(=O)N2CCN(C=O)CC2)cc1`, the survival is 105%. Consider `COc1ccc2c(c1)c1c(c(=O)n(Cc3ccccc3)c(=O)n1Cc1ccccc1)n2C`, for which the survival is -1% (active). For `CCOC(=O)c1cc(NC(=O)c2ccc(Cl)cc2)c(=O)n2c1oc1ccccc12`, the survival is 34% (active).

As to `C=Cc1ccc(CSc2nc(-c3ccc(Cl)cc3)nc3c2Cc2c(CO)cnc(C)c2O3)cc1`, the survival was 70%.

Consider `COc1ccc(OC)c(CCNc2ncnc3onc(-c4ccc(Cl)cc4)c23)c1`, for which the survival is 94%. For the molecule `CCS/C(=C(\C#N)C(N)=O)c1ccc(-c2ccccc2)[nH]1`, the survival is 59%. Regarding `COc1ccc(C)cc1NC(=O)C(=O)NCCc1csc2nc(-c3ccccc3F)nn12`, the survival was 72%. Turning to `CNS(=O)(=O)c1cn(CC(=O)Nc2cccc(C(F)(F)F)c2)cc1S(=O)(=O)NC`, the survival was 107%.

Turning to `COc1cc(-c2nnc(SCC(=O)Nc3cccc(C#N)c3)o2)cc(OC)c1OC`, the survival is 110%. Regarding `CCN(C(=O)c1c(C)oc2ncnc(N3CCCCC3)c12)c1cc(C)ccc1C`, the survival is 95%. Turning to `CC1(C)CC(=O)c2cc(C(=O)NC(C)(C)C)c(=O)n(-c3ccccc3)c2C1`, the survival was 39% (active). Under `Fc1ccc(-n2cc(-c3ccccc3)c3c(NC4CCCCC4)ncnc32)cc1` stands 85%; under `CC(C)(C)c1ccc(S(=O)(=O)Nc2ccc(O)c(Sc3nc4ccccc4s3)c2)cc1`, -4% (active); under `CC1=C(C(=O)Nc2ccccc2C)C(c2ccc[nH]2)n2ncnc2N1` (centres undefined), 102%. Under `CCOC(=O)C1CC1c1ccccc1` (centres undefined) stands 81%; under `CCOC(=O)c1ccc(NC(=O)Nc2cc3c(cc2N2CCCCC2)n(CC)c(=O)n3CC)cc1`, 57% (active); under `C=CCNC(=O)CSc1nc2cc(C)cc(C)c2cc1C#N`, 58%. Consider `Cc1ccc(OCC(=O)Nc2cccc(OCc3cc(=O)n4cccc(C)c4n3)c2)cc1C`, for which the survival is 122%. As to `CC(=O)Nc1ccc2c(c1)n(C)c(=O)n2C`, the survival was 85%. Turning to `Cc1cccc(N(CC(=O)NCCSCc2cccc(Cl)c2)S(=O)(=O)c2ccccc2)c1C`, the survival is 57%.
